IL-1B inflam inh: inhibitors of inflammasome signaling (IL-1 beta secretion). 360,000 compounds, 4.7% hits. activity change, % at 57.5 µM. THP-1 LPS/ATP IL-1B secretion, AlphaLISA, 16 h; active compounds read low; in the data active = activity change below about -50%; inconclusive = mostly about -30% to -49%
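THP-1 cells pretreated 1 hr with compounds (up to 57.5 uM final), then stimulated with LPS (250 ng/mL final) plus ATP (1.25 mM final); secreted IL-1B measured by AlphaLISA after 16 hr, decreased signal indicating inhibition.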
D3 ag: D3 dopamine receptor (human) agonism; 410,000 compounds, 0.58% hits; max activation, %; D3R DiscoveRx beta-arrestin cells, luminescence, 90 min; P35462; in the data active = max activation above about 30%
Target sequence (P35462 whole entry, looked up): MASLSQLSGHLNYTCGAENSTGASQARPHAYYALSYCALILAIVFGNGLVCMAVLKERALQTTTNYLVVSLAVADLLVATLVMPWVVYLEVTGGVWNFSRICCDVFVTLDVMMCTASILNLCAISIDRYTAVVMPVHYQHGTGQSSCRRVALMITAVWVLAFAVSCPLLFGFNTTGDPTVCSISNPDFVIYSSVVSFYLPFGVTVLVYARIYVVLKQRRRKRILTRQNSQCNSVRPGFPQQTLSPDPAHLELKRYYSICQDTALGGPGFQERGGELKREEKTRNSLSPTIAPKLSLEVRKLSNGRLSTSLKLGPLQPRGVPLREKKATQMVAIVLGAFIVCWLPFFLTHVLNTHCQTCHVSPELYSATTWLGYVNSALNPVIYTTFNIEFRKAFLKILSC
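Cells at 1500/well, incubated overnight, then treated with pinned compounds (dopamine as control) for 90 min at 37 degrees C. DiscoveRx reagent added for 30 - 60 minutes at room temperature; luminescence read.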
TDP1 cell CPT: growth inhibition of DT40 Tdp1-/-;hTDP1 cells with camptothecin (screen for TDP1 inhibitors); Potency, µM (top dose mostly 46.2 µM), hits mostly inhibitors; chicken DT40 Tdp1-/-;hTDP1 cells + 20 nM CPT, ATP luminescence, 48 h; 420,000 compounds, 12% hits; note: nearly all actives have a fitted effect of over 55% in size
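Cell growth measured by CellTiter-Glo luminescence after a minimum 48 h, 37 C compound exposure with 20 nM CPT in Tdp1-knockout DT40 cells stably expressing hTDP1, seeded 400/well; qHTS titration format.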
ClpP mod: qHTS Assay for Activators of ClpP. 340,000 compounds, 1.9% hits. Potency, µM (titrated, usually from 57.5 µM). purified B. subtilis ClpP, FRET peptide cleavage, 20 min. AID 651965, 2013; active = well fitted falling curve with a large enough effect; inconclusive = small, poorly fitted or top-dose-only effect; inactive = no such curve, though single readings can be large or run the other way; note: the source files actives as falling curves though it sought activators and does not explain the sign; nearly all actives have a fitted effect of over 65% in size
Target sequence (P80244 whole entry, looked up): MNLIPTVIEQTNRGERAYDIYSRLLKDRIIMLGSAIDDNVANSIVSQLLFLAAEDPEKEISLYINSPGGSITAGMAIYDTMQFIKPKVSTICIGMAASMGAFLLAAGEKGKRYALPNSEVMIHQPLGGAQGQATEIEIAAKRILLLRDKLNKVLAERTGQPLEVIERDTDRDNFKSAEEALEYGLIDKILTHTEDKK
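ClpP 10 microg/mL final, pH 8 Tris/KCl buffer with BSA, glycerol, Tween-20; compound pinned in; FRET-FV substrate; RT 20 min; Ex320/Em430; ΔFRET vs ADEP 5.8 microM, DMSO, no enzyme.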
D3 antag: antagonists of human D3 dopamine receptor; P35462; D3R cells, DiscoveRx beta-arrestin luminescence, antagonist mode; active compounds read low; max response, negative = inhibition, %; 360,000 compounds, 2.5% hits; AID 652054; in the data active = max response below about -50%; inconclusive = no clear call, values can overlap the other calls
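Cells expressing the human receptor were seeded at 1500 cells/well, incubated overnight at 37 degrees C in 5% CO2, then exposed to library compounds with dopamine controls for 90 minutes at 37 degrees C before luminescent detection.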
TDP1 cell noCPT: qHTS for Inhibitors of human tyrosyl-DNA phosphodiesterase 1 (TDP1): qHTS in cells in absence of CPT | DT40 Tdp1-/- hTDP1 cells, no CPT, ATP luminescence, 48 h | 420,000 compounds, 15% hits | Potency, µM (highest dose often 46.2 µM), hits mostly inhibitors; note: nearly all actives have a fitted effect of over 55% in size
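Luminescent ATP content (CellTiter-Glo) served as the growth readout. Knockout chicken DT40 cells expressing human TDP1 were exposed to compounds without camptothecin for a minimum 48 hr at 37 °C.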
Hits are given with their value; i = inactive; ? = inconclusive; nt = no result given. Compounds with a hit are over-represented: about 21% of the library has one in this group of screens. Unless noted, calls come from the whole dose curve; as a rule, active = well fitted inhibition curve with a large enough effect; inconclusive = small, poorly fitted or top-dose-only effect; inactive = flat fitted curve, though single readings scatter.

SMILES | IL-1B inflam inh | D3 ag | TDP1 cell CPT | ClpP mod | D3 antag | TDP1 cell noCPT
Cc1cc(C)nc(NS(=O)(=O)c2ccc(N=Cc3c(C)[nH]n(-c4ccccc4)c3=O)cc2)n1 | i | i | 21µM | i | i | ?
O=[N+]([O-])c1ccc(O)c(C(C#Cc2ccccc2)N2CCOCC2)c1 (centres undefined) | i | i | i | nt | i | i
C/C(=N\NC(=O)c1cccc(O)c1)c1cccc(NC(=O)c2ccc(F)cc2)c1 | i | i | 10µM | i | i | ?
Cc1ccc2c(=O)cc(C(=O)Nc3sc4c(c3C(=O)NCc3ccco3)CCC4)oc2c1C | nt | i | i | i | nt | i
CN(C)CCCN(C(=O)c1ccc(S(=O)(=O)N2CCc3ccccc32)cc1)c1nc2c(Cl)cccc2s1 | -82.8 | i | ? | i | i | ?
COc1ccc(N(CC(=O)N/N=C/c2ccc(N(C)C)cc2)S(=O)(=O)c2ccccc2)cc1 | i | i | i | i | i | i
Cc1ccc(-n2nc(C(=O)N3CCN(c4cccc(C(F)(F)F)c4)CC3)c(=O)n(C)c2=O)cc1 | nt | i | ? | i | nt | 18µM
COc1ccc(C(=O)Nc2c(-c3ccccc3)nc3ccccn23)c(OC)c1 | i | i | ? | i | i | ?
Cc1nn(C)c(C)c1/C=C(/C(=O)C(C)C)n1cncn1 | i | i | i | i | i | i
COc1ccc(CCNC(=O)CCCn2nc(C)c3sc4ccccc4c3c2=O)c(OC)c1 | nt | i | 23µM | i | nt | ?
CCC[C@@H](CN1CCC[C@H]1CN1C(N)=NC[C@@H]1Cc1ccccc1)N1C[C@@H](Cc2ccccc2)N(CCCC2CCCC2)C1=N | -83.5 | i | ? | i | -64.1 | ?
Cc1cccc(N/N=C/c2ccc(O)c(O)c2O)c1 | i | i | ? | i | i | ?
Cn1c(=O)cc(SCC(=O)N2CCN(c3ccccc3)CC2)c2ccccc21 | i | i | 16µM | i | i | ?
O=C(/C=C/c1ccccc1)N1CCN(c2c(Cl)cccc2[N+](=O)[O-])CC1 | ? | i | 23µM | i | i | 16µM
CCOC(=O)Cc1ccc(NC(=O)N(C(C)C)C2CCN(C(C)=O)CC2)cc1 | nt | i | i | i | nt | i
Cc1cc(OCCn2cc(C(=O)c3cccs3)c3ccccc32)ccc1Cl | nt | i | 16µM | i | nt | 16µM
O=C(CCS(=O)(=O)c1ccccc1)Nc1nc2ccc(F)cc2s1 | i | i | 12µM | i | ? | 13µM
O=C(O)CC/C=C\C[C@@H]1CO[C@H](c2ccccc2Cl)O[C@@H]1c1ccccc1O | nt | nt | i | nt | nt | i
O=C(CCCN1CCC(C(=O)c2ccc(F)cc2)CC1)c1ccc(F)cc1 | ? | i | ? | i | -101 | ?
COc1ccccc1CN(C)C[C@H]1OCc2cnnn2CCCC(=O)N([C@@H](C)CO)C[C@@H]1C | i | i | i | i | i | i
COC(=O)CN1C(=O)C(O)(CC(=O)c2ccccc2)c2ccccc21 (centres undefined) | i | i | ? | i | i | ?
Cc1nn(-c2ccccc2)c(C)c1/C=N/NC(=O)c1cnccn1 | i | i | i | i | i | i
O=S(=O)(NCCN1CCOCC1)c1ccc(Cl)c(Cl)c1 | i | i | i | i | ? | i
O=C(NC1CCCC1)C1C(c2ccc(C(F)(F)F)cc2)=Nc2ccccc2N1C(=O)c1cccc(C(F)(F)F)c1 (centres undefined) | i | i | ? | i | i | ?
CCc1c(CN2CCN(c3cccc(C)c3)C(C)C2)csc1C (centres undefined) | nt | i | ? | i | nt | i
SMILES | IL-1B inflam inh | D3 ag | TDP1 cell CPT | ClpP mod | D3 antag | TDP1 cell noCPT
CCOC(=O)Cc1csc(NC(=O)C(C)c2ccc([N+](=O)[O-])cc2)n1 (centres undefined) | i | i | ? | nt | i | i
COc1cccc(CNC(=O)c2cc3c(C)nc4ccccc4c3o2)c1 | i | i | 23µM | i | i | 18µM
Cc1cc(Nc2cccc(Cl)c2)nc(-c2ccccc2O)n1 | ? | i | 29µM | nt | i | ?
CCn1c(SCC(=O)NCC2CCCO2)nc2c([nH]c3ccccc32)c1=O (centres undefined) | i | i | i | i | i | i
COc1cccc(C(O)c2nc(-c3ccccc3)cs2)c1 (centres undefined) | i | i | ? | i | i | 16µM
FC(F)C(F)(F)c1cc(-c2ccc(Cl)cc2)n[nH]1 | nt | i | 18µM | nt | i | 18µM
Cc1cccc(N2CCN(C(=O)c3c4c(nc5ccccc35)C(=O)N(C3CCCCC3)C4)CC2)c1C | nt | i | 7.3µM | i | nt | 5.8µM
CC(=O)N1CCC2(CC1)CCN(c1cccc(-c3ccccc3)c1)CC2 | nt | nt | ? | nt | nt | 21µM
CC(C)C(NS(=O)(=O)c1ccccc1)C(=O)N1CCN(C(=O)c2ccco2)CC1 (centres undefined) | i | i | i | i | i | i
CNC(=O)Cn1c(=O)c2cccn2c2ccc(F)cc21 | nt | i | i | ? | nt | i
CN1CCN(C(=O)c2ccc(S(=O)(=O)c3ccc(Br)cc3)cc2)CC1 | i | i | ? | i | i | 18.4µM
O=C(CCN1N=C(c2ccccc2)CCC1=O)NC1CCCCC1 | -50.6 | i | i | i | i | i
Cc1nn(Cc2ccccc2Cl)c(C)c1C(=O)N(C)CC(=O)Nc1cccc(F)c1 | i | i | ? | i | i | 16µM
Cc1ccc(SCC(=O)Nc2cccc(C)c2)cc1 | i | i | i | i | i | i
COc1ccc(CCNC(=O)CNC(=O)c2ccc(Br)o2)cc1OC | i | i | i | i | i | i
CC(C)(C)c1ccc(C(=O)NCc2nnc(SCC(=O)NCC3CCCO3)o2)cc1 (centres undefined) | i | i | i | i | i | i
Cc1cccc(OCC(=O)N/N=C/c2cccn2C)c1 | i | i | i | i | i | i
COc1cc(C(=O)Nc2cccc(-c3nnc(-c4ccco4)o3)c2)ccc1OC(C)=O | -88 | i | 13µM | i | i | 16µM
CCN(CC(=O)Nc1c(F)cccc1F)C(=O)/C=C/c1ccc2c(c1)OCO2 | i | i | i | i | i | i
OC(COc1ccccc1)CN1CCC(Cc2ccccc2)CC1 (centres undefined) | -72 | i | i | i | -75 | i
COC(=O)[C@]12CCCCC=C1N(Cc1ccco1)C(=O)[C@H](CC(=O)NCCc1ccccc1OC)C2 | i | i | ? | i | i | ?
CN(C)S(=O)(=O)c1ccc(NC(=O)CN2CCN(c3ccccn3)CC2)cc1 | i | 66 | ? | nt | i | i
Cc1oc(-c2ccccc2F)nc1CS(=O)(=O)CC(=O)NCCCN1CCc2ccccc2C1 | i | i | i | i | -76.9 | i
CCCSc1cc(N2CCN(C)CC2)nc(-c2ccc(OC)cc2)n1 | -57 | i | ? | i | i | ?
O=S(=O)(c1cccc(C(F)(F)F)c1)N1CCN(C(=S)NCc2ccco2)CC1 | i | i | i | i | i | ?

Compound activity as filed in PubChem.
